Measurements reported in PubChem BioAssay (NCATS).
Inconclusive results are not listed. A call without a number means that no potency is given here. A number with no mark means an inactive call. Active and inactive are the calls of the source. The call rests on the fitted dose curve; in most records, active means well fitted inhibition curve with a large enough effect; inconclusive means small, poorly fitted or top-dose-only effect; inactive means flat fitted curve, though single readings scatter.

assay: P-glycoprotein substrates identified in KB-8-5-11 adenocarcinoma cell line, qHTS therapeutic library screen (AID 1346987); conditions: KB-8-5-11 (P-gp overexpressing) viability, CellTiter-Glo, 72 h; series mostly up to 44.5 µM; further: nearly all actives have a fitted effect of over 65% in size
Procedure, shortened: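 Compounds are pinned in dose-response onto KB-8-5-11 cells (500 cells/well, colchicine-free medium) and left 72 h at 37 degree C. CellTiter-Glo luminescence then yields AC50 values.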

**Q.** For `C[C@H]1C[C@H]2[C@@H]3CCC4=CC(=O)C=C[C@]4(C)[C@@]3(F)[C@@H](O)C[C@]2(C)[C@@]1(O)C(=O)CO`, which Potency is on record?
**A.** The Potency was “inactive”.

**Q.** For `CCC(CC)n1ccc2c(C(=O)NCc3c(C)cc(C)[nH]c3=O)cc(C#N)cc21`, which Potency is on record?
**A.** The Potency was “inactive”.

**Q.** For `CCC/C=C/C(=O)O[C@H]1CC(C)(C)CC2[C@]13[C@H](O)O[C@@]21CCC2[C@@]4(C)CC[C@H](O[C@@H]5O[C@H](C(=O)O)[C@@H](O)[C@H](O[C@@H]6O[C@H](CO)[C@H](O)[C@H](O)[C@H]6O[C@@H]6O[C@@H](C)[C@H](O)[C@@H](O)[C@H]6O[C@@H]6OC[C@](O)(CO)[C@H]6O)[C@H]5O[C@@H]5O[C@H](CO)[C@H](O)[C@H](O)[C@H]5O)C(C)(C)C4CC[C@@]2(C)[C@]1(C)C[C@H]3OC(C)=O` (stereo not given in full), which activity change, negative = cytotoxicity is on record?
**A.** The activity change, negative = cytotoxicity was 0.402% [at 9.29 µM].

**Q.** Which Potency does the source give for `CC1=CC2(O)/C=C/C(C)(O)CC(O)/C=C/C(=O)OC23C(=O)NC(CC(C)C)C3C1C` (stereo not given) here?
**A.** The Potency was “inactive”.

**Q.** With `CC(C)(O)C1CCC2(C)C3C(O)C4C(C13)C42CO` (stereo not given) as the molecule, how does the Potency read?
**A.** Its Potency is “inactive”.

**Q.** Which Potency does the source give for `CC(=O)N[C@@H](CC(=O)N[C@@H](CCC(=O)O)C(=O)O)C(=O)O` here?
**A.** Its Potency is “inactive”.

**Q.** With `C[C@@H]1C(=O)O[C@H]2CC34[C@H]5C[C@@H](C(C)(C)C)C36[C@@H](OC(=O)[C@@H]6O)OC4(C(=O)O5)[C@]21O` (stereo not given in full) as the molecule, how does the Potency read?
**A.** The Potency was “inactive”.

**Q.** With `CC(=O)c1c(O)cc2cccc3c2c1CC(C)(O)O3` (stereo not given) as the molecule, how does the Potency read?
**A.** Its Potency is “inactive”.

**Q.** For `C=C1CC/C=C(/CO)C(=O)C[C@@H]2[C@@H]1CC2(C)C`, which Potency is on record?
**A.** Its Potency is “inactive”.

**Q.** Which Potency does the source give for `C=CC1C(O[C@@H]2O[C@H](CO)[C@@H](O)[C@H](O)[C@H]2O)OC=C(C(=O)OC)C1Cc1nccc2c1[nH]c1ccccc12` (stereo not given in full) here?
**A.** Its Potency is “inactive”.
